Measured values taken from PubChem BioAssay AID1508642 (National Center for Advancing Translational Sciences (NCATS), 2021).
About 200 (0.47%) of roughly 43,000 compounds were called active. About 12% were inconclusive and are not listed. Many of the other results were omitted from the sample, so actives are more common in it than they were. Unmarked numbers belong to inactive results. The call rests on the fitted dose curve; in most records, active means well fitted cell-killing curve with a large enough effect; inconclusive means small, poorly fitted or top-dose-only effect, or effect the other way; inactive means flat fitted curve, though single readings scatter.
On the % scale 0 is the no-effect control and ±100 the full control effect.

Assay: Cell viability qHTS assay in S16 Pmp22-F2sN cells; further: nearly all actives have a fitted effect of over 65% in size
Details: S16 Pmp22-F2sN Schwann cells (luciferase reporters placed in the Pmp22 gene) viability, CellTiter-Glo, 24 h; series mostly up to 57.5 µM; activity change, negative = cytotoxicity: at the top concentration
Text: Assay Provider: Jim Inglese Ph.D. National Center for Advancing Translational Science, National Institutes of Health, Rockville, MD CMT is a heterogeneous group of neurological disorders that affect approximately 1 in 2,500 people. In particular, the most common form of CMT, CMT1A is genetically linked to the duplication of the PMP22 gene which leads to Schwann cell overexpression, thus manifesting itself as a typical case of dose-sensitive diseases. To identify small molecule compounds that can mediate the expression of PMP22 we developed a phenotypic assay screening strategy by utilizing genome editing techniques to construct Schwann cell lines containing novel reporter technology to monitor the transcriptional or translational regulation of PMP22. For high sensitivity we use a bioluminescent reporter system embedded in the 3' UTR of the PMP22 gene (S16(c9) Pmp22-F2sN) to identify compounds that inhibit gene expression. […] We can further discriminate the effect of all transcriptionally active molecules on PMP22 translation or stability with an assay that incorporates a short NLuc peptide (HiBiT) at the C-terminus of expressed PMP22 (S16(f8) PMP22-HiBiT) allowing alpha complementation and luminescence detection of membrane-associated PMP22 protein. These assays were screened against the NCATS Sytravon Library Collection. Miniaturization of these assays to 1536-well plate format for quantitative high throughput screening (qHTS) yielded rich data sets immediately from the qHTS assay (S16(c9) Pmp22-F2sN), when compared with data from a cell viability assay (Cell TiterGlo) to identify compounds that decreased the output signals through cellular toxicity to streamline the selection process of actives for subsequent characterization using the HiBiT assay (S16(f8) PMP22-HiBiT).
Cell viability assay in S16 Pmp22-F2sN cells PROTOCOL TABLE (format as described by Inglese J, Shamu CE and Guy RK. 2007) SEQUENCE No. (e.g., 1, 2, 3, etc.); […] (e.g., Cells, Incubation, Reagent, etc.); VALUE and DESCRIPTION. 1. Cells. Add 500-1,000 cells in 4 uL in growth media (DMEM High Glucose, No Phenol Red media + 10% heat-inactivated FBS + 1% Pen/Strep supplemented media) per well into Greiner 1536-well white/solid bottom high base, TC-treated plates. 2. Compounds. Library compounds and controls added at 23nL per well, transferred by Pin Tool. 3. Incubation. Incubate plates at 37C, 5% CO2, 95% RH for 24 h. 4. Reagent. Add 3uL CellTiter-Glo per well of Greiner 1536-well plates. 5. Incubation. Incubate plates at room temperature for 15 min., protect from light. 6. Detector. FLuc luminescence measured using CCD-based camera (Viewlux). NOTES (numbers refer to Sequence numbers above; values are from representative experiments) 6. Luminescence Read: Clear filter; Exposure = 1 sec, Gain = High, Speed = Slow, Binning = 2X REFERENCES: 1. Inglese J, Shamu CE and Guy RK, Reporting data from high throughput screening of small molecule libraries, Nature Chemical Biology, 2007, 3(8): 438-441. doi.org/10.1038/nchembio0807-438 2. Yasgar A, Shinn P, Jadhav A, Auld DS, Michael S, Zheng W, Austin CP, Inglese J and Simeonov A, Compound Management for Quantitative High-Throughput Screening. J. Assoc. Lab. Auto., 2008, 13: 79-89. doi: 10.1016/j.jala.2007.12.004
With `CCOC(=O)c1c(NC(=O)/C=C/c2ccc(OC)cc2)sc2c1CCC(C)C2` (configuration not stated) the “activity change, negative = cytotoxicity” value was 2.92%. In the case of `Cc1ccc(C(=O)Nc2c(C(=O)NC(C)(C)C)oc3ccccc23)cc1`, the “activity change, negative = cytotoxicity” value is reported as 2.59%. With `CCCNC(=O)C1CCC(Cn2c(=O)c3sccc3n(Cc3ccccc3F)c2=O)CC1` (configuration not stated) the “activity change, negative = cytotoxicity” value was -1.73%. For `CCC(=O)N1CCc2cc(S(=O)(=O)NC(C(=O)Nc3ccc(C(C)=O)cc3)C(C)C)ccc21` (configuration not stated), the “activity change, negative = cytotoxicity” value was 1.35%. For `Cc1cc(C)c(NC(=O)c2cc3sc(Cl)cc3n2C)c(C)c1`, the “activity change, negative = cytotoxicity” value was -0.729%. For `Cc1ccc(Cn2c(=O)n(Cc3nc(-c4ccccc4)no3)c(=O)c3cc4c(cc32)OCO4)cc1`, the “activity change, negative = cytotoxicity” value was 4.79%. In the case of `COc1ccc(S(=O)(=O)c2c(Nc3ccc(C)cc3)sc(C(=O)c3ccc(C)cc3)c2N)cc1`, the “activity change, negative = cytotoxicity” value is reported as 8.68%. For `COc1ccc(N2CCN(c3nc(-c4ccccc4F)nc4ccccc34)CC2)cc1`, the “activity change, negative = cytotoxicity” value was -1.56%. With `O=C(CSc1oc(-c2ccc(F)cc2)nc1S(=O)(=O)c1ccc(Br)cc1)NC1CCCCC1` the “activity change, negative = cytotoxicity” value was 2.8%. For `Cc1c2cnn(-c3ccccc3)c(=O)c2c(C)n1C(C)C(=O)Nc1ccc(Br)cc1F` (configuration not stated), the “activity change, negative = cytotoxicity” value was 2.31%. With `COc1ccc(CCNc2nc3c(-c4cccc(F)c4)nnn3c3ccccc23)cc1OC` the “activity change, negative = cytotoxicity” value was -1.72%. In the case of `Cc1c(Cl)cccc1NC(=O)CCS(=O)(=O)c1ccc2c(c1)oc(=O)n2C`, the “activity change, negative = cytotoxicity” value is reported as -29%. With `Cc1cc(C)cc(-n2ccnc2SCC(=O)Nc2nc3ccccc3s2)c1` the “activity change, negative = cytotoxicity” value was 13.1%. For `O=C(Cn1ncn2nc(-c3cccs3)cc2c1=O)NCc1cccc(Br)c1`, the “activity change, negative = cytotoxicity” value was -7.84%. For `CC(C)(C)OC(=O)N1CCC(c2c(C(=O)NCCc3ccsc3)cnn2-c2ccc(F)cc2F)CC1`, the “activity change, negative = cytotoxicity” value was -27.8%. With `CCOc1ccc(OCC)c(NC(=O)CN(c2ccc(C)cc2)S(=O)(=O)c2c(C)n[nH]c2C)c1` the “activity change, negative = cytotoxicity” value was 9.54%. In the case of `COc1ccccc1CNC(=O)CS(=O)(=O)c1cccc2nsnc12`, the “activity change, negative = cytotoxicity” value is reported as 1.47%. In the case of `COc1cc2nc(SCc3ccc(F)cc3)n3nc(CCn4c(C)nc5ccccc54)nc3c2cc1OC`, the “activity change, negative = cytotoxicity” value is reported as -6.47%. With `CCOc1ccc(-c2cc3nc(C4CCN(C(=O)OC(C)(C)C)CC4)c(C(=O)Nc4ccc(C(=O)OC)cc4)cn3n2)cc1` the “activity change, negative = cytotoxicity” value was 4%. In the case of `CCOc1ccc(NC(=O)Cn2cc(C(=O)c3ccc(C)cc3)c(=O)c3cc4c(cc32)OCCO4)cc1`, the “activity change, negative = cytotoxicity” value is reported as -0.757%. For `Cc1ccccc1NC(=O)Cn1c(=O)n(CC2CCC(C(=O)NCCc3ccccc3)CC2)c(=O)c2ccccc21` (configuration not stated), the “activity change, negative = cytotoxicity” value was 16.1%. For `Cc1ccc(CN2CCc3nc(N4CCN(C)CC4)ncc3C2)cc1`, the “activity change, negative = cytotoxicity” value was 1.27%. With `Cc1cccc(C(=O)N2c3nc(-c4ccco4)nn3C3(CCCCC3)[C@@H]3CCCC[C@@H]32)c1` the “activity change, negative = cytotoxicity” value was 3.56%. In the case of `COc1ccc2c(c1)c(=O)c(C(=O)c1ccccc1)cn2CC(=O)Nc1ccc2c(c1)OCCO2`, the “activity change, negative = cytotoxicity” value is reported as -17.2%. For `COc1ccc(-c2onc(C)c2C)cc1S(=O)(=O)NCc1cccs1`, the “activity change, negative = cytotoxicity” value was -12.4%. With `CCOc1ccc(C(=O)c2cn(Cc3ccccc3OC)c3ccc(F)cc3c2=O)cc1` the “activity change, negative = cytotoxicity” value was -2.17%. In the case of `COc1ccc(CCNC(=O)c2cn(C)c3ccc(S(=O)(=O)N(C)C4CCCCC4)cc3c2=O)cc1OC`, the “activity change, negative = cytotoxicity” value is reported as -12.3%. With `COc1ccc(-c2nc(CN3CCC(C(=O)NCCN(CC(C)C)CC(C)C)CC3)c(C)o2)cc1OC` the “activity change, negative = cytotoxicity” value was -2.77%. For `CCOc1ccc(CNC(=O)c2cc(-c3ccc(Cl)s3)nc3ccccc23)cc1`, the “activity change, negative = cytotoxicity” value was 8.53%. In the case of `O=c1cc(CSc2ncn[nH]2)[nH]c2ccc(F)cc12`, the “activity change, negative = cytotoxicity” value is reported as 0.415%. In the case of `COc1cccc(N2CCN(S(=O)(=O)c3ccc4c(c3)CCCN4C(C)=O)CC2)c1`, the “activity change, negative = cytotoxicity” value is reported as -1.03%. With `Cc1nnc(SCc2cc(=O)c3cc(F)ccc3[nH]2)n1C` the “activity change, negative = cytotoxicity” value was 12.3%. With `Cc1ccc2c(=O)c(C(=O)c3ccc(F)cc3)cn(CC(=O)NC3CCCCC3)c2n1` the “activity change, negative = cytotoxicity” value was -2.4%. With `CCCN(CCC)CCNC(=O)c1ccc2c(c1)NC(=O)C(CS(=O)(=O)Cc1cccc(Br)c1)N2` (configuration not stated) the “activity change, negative = cytotoxicity” value was 4.02%. For `COc1cc(OC)c(NC(=O)c2cc(S(=O)(=O)N3CCCC3)cn2C)cc1Cl`, the “activity change, negative = cytotoxicity” value was 1.12%. For `Cc1c(Cl)cccc1NC(=O)C(=O)NCCc1csc2nc(-c3ccccc3F)nn12`, the “activity change, negative = cytotoxicity” value was -22.5%. In the case of `Cc1cccc(Cn2c(CN3CCC(C(=O)NCc4ccccc4Cl)CC3)cc3ccccc32)c1`, the “activity change, negative = cytotoxicity” value is reported as -11.5%. For `COc1ccc(NC(=O)c2sc3nc(-c4cc5cccc(OC)c5oc4=O)[nH]c(=O)c3c2C)cc1`, the “activity change, negative = cytotoxicity” value was 6.82%. In the case of `CCOc1ccccc1NC(=O)Cn1c(=O)n(Cc2ccccc2)c(=O)c2c(C)c(C(=O)N(C)C)sc21`, the “activity change, negative = cytotoxicity” value is reported as 5.8%. For `COc1ccc(Cl)cc1NC(=O)c1sc2nc3c(cc2c1N)CN(C)CC3`, the “activity change, negative = cytotoxicity” value was 19.1%. In the case of `Cc1ccc(Nc2c(-c3ccc(Cl)cc3)nc3sccn23)c(C)c1`, the “activity change, negative = cytotoxicity” value is reported as 28.2%. For `COC(=O)c1ccc(-c2nc3cc(NC(C)=O)ccc3o2)cc1`, the “activity change, negative = cytotoxicity” value was 5.12%. In the case of `O=C(/C=C/c1cn(CC(O)CN2CCc3ccccc32)c2ccccc12)c1ccc(Br)cc1` (configuration not stated), the “activity change, negative = cytotoxicity” value is reported as 2.02%. For `CCOc1ccc(N(CC)C(=O)C2CCN(S(=O)(=O)c3cccc4nonc34)CC2)cc1`, the “activity change, negative = cytotoxicity” value was 17%. In the case of `Cc1ccc2c(c1)N(C(=O)CCC(=O)NCc1ccccc1F)CC(C)O2` (configuration not stated), the “activity change, negative = cytotoxicity” value is reported as 16.2%. In the case of `COc1cccc(N2CCN(S(=O)(=O)c3cc(Br)cc4c3N(C(=O)C3CC3)CC4)CC2)c1`, the “activity change, negative = cytotoxicity” value is reported as 19.5%. With `COc1ccc(-c2nc(SCC(=O)N3CCCCC3C)n[nH]2)cc1` (configuration not stated) the “activity change, negative = cytotoxicity” value was 0.441%.
